{"source": "PubChem BioAssay (Tox21)", "note": "Inconclusive results are not listed. Unmarked numbers belong to inactive results. The call rests on the fitted dose curve; in most records, active means well fitted activation curve with a large enough effect in the repeat runs; inconclusive means weak or mixed curves; inactive means flat fitted curve, though single readings scatter. On the % scale 0 is the no-effect control and ±100 the full control effect."}
{"test": "A CellTox Green Cytotoxicity Assay to monitor cytotoxicity in HEK293 cells - 24 hour (AID 1224875); further: nearly all actives have a fitted effect of over 45% in size", "conditions": "CellTox Green fluorescence; series mostly up to 76.8 µM; activity change: at the top concentration", "text": "National Center for Advancing Translational Sciences [NCATS]\nNIH Chemical Genomics Center [NCGC]\nU.S. Environmental Protection Agency [EPA]\nNational Institutes of Environmental Health Sciences [NIEHS]\nNational Toxicology Program [NTP]\nCell-based models are critical for drug discovery. Determining the natural cytotoxic effects resulting from test compounds is an essential research activity. A CellTox Green Cytotoxicity Assay to monitor cytotoxicity in real time of continues cell culture during 40 hours of the compound treatment was used to screen Tox21 10K library compounds in Hek293 cells. CellTox Green Cytotoxicity Assay is a nonlytic, homogeneous, biofluorescent method to measure cytotoxicity in cell culture after experimental manipulation. The assay system uses a proprietary asymmetric cyanine dye that is excluded from viable cells but preferentially stains the dead cell's DNA. […] Viable cells produce no appreciable increases in fluorescence. Therefore, the fluorescence signal produced by the binding interaction with dead cell DNA is proportional to cytotoxicity.\nThe mixture of Hek293 cell suspension and reagents were dispensed at 600cells/6 ul/well in 1536-well tissue culture treated black solid bottom plates using a Multidrop dispenser. After the assay plates were incubated at a 37 C/5% CO2 incubator for 5 hours, 23 nL of compounds dissolved in DMSO, positive and negative controls was transferred to the assay plate by a pintool work station. The plates were incubated at 37 C for 40 hours. The fluorescence intensity were measured at 0h, 8h, 16h, 24h, 32h and 40h time points using ViewLux plate reader during compound treatment."}
{"molecule": "CCCCN=C(N)N=C(N)N", "activity change": "-10.7% [at 35.3 µM, active compounds read high]"}
{"molecule": "Nc1ccc(C(=O)NCC(=O)O)cc1", "activity change": "-17.8% [at 35.3 µM, active compounds read high]"}
{"molecule": "Cc1cc(C)c(C)c(C)c1", "activity change": "-2.46%"}
{"molecule": "CCCCCCCCCCCCCCCC/C=C/C1CC(=O)OC1=O", "note": "(stereo not given)", "activity change": "-0.403% [at 35.3 µM, active compounds read high]"}
{"molecule": "CC(C)(O)CCCC1=CCC(C=O)CC1", "note": "(stereo not given)", "activity change": "0.173%"}
{"molecule": "CC(=O)Oc1ccc(C(C)=O)cc1", "activity change": "8.6%"}
{"molecule": "CCC(C)SSC(C)CC", "note": "(stereo not given)", "activity change": "15.4%"}
{"molecule": "O=C(O)CCC(=O)Nc1ccc(S(=O)(=O)Nc2nccs2)cc1", "activity change": "-16.6% [at 35.3 µM, active compounds read high]"}
{"molecule": "O=Cc1ccccc1S(=O)(=O)O", "activity change": "-3.3%"}
{"molecule": "CCCCC(O)/C=C(C)/C=C/C=C/C(=O)N1CCCC1=O", "note": "(stereo not given)", "activity change": "-12.5% [at 35.3 µM, active compounds read high]"}
{"molecule": "c1coc(Cn2cccc2)c1", "activity change": "-0.149%"}
{"molecule": "CCCCCCCCC1CO1", "note": "(stereo not given)", "activity change": "-2.93%"}
{"molecule": "CC(=O)SC[C@@H](C)C(=O)N1CCC[C@H]1C(=O)N[C@@H](Cc1ccccc1)C(=O)O", "activity change": "1.39% [at 35.3 µM, active compounds read high]"}
{"molecule": "CC(C)(C)C(=O)CCc1ccc(Cl)cc1", "activity change": "10.2%"}
{"molecule": "N[C@H]1C(O)O[C@H](CO)[C@@H](O)[C@@H]1O", "note": "(stereo not given in full)", "activity change": "-1.75% [at 35.3 µM, active compounds read high]"}
{"molecule": "CSC(=O)c1cccc2nnsc12", "activity change": "-10.9%"}
{"molecule": "CCOC(=O)[C@H](CCc1ccccc1)N[C@H]1CS[C@H](c2cccs2)CN(CC(=O)O)C1=O", "activity change": "1.5% [at 35.3 µM, active compounds read high]"}
{"molecule": "Clc1cc(Cl)c(Cl)c(Cl)c1Cl", "activity change": "6.49%"}
{"molecule": "CC/C=C/CCCCCCCCCCOC(C)=O", "activity change": "3.08%"}
{"molecule": "C/C(=N\\O)c1ccc(OCC(=O)N2CCCCC2)cc1", "activity change": "-3.23% [at 35.3 µM, active compounds read high]"}
{"molecule": "CN(C)CCc1c[nH]c2ccc(C[C@H]3COC(=O)N3)cc12", "activity change": "9.79% [at 35.3 µM, active compounds read high]"}
{"molecule": "Cc1ccc2ccccc2n1", "activity change": "-3.13%"}
{"molecule": "Cc1ccc(NC(N)=O)cc1", "activity change": "-3.04%"}
{"molecule": "CN(C)CCC[C@@]1(c2ccc(F)cc2)OCc2cc(C#N)ccc21", "activity change": "-3.46% [at 35.3 µM, active compounds read high]"}
{"molecule": "O=C(O)COc1ccc2ccccc2c1", "activity change": "1.16%"}
{"molecule": "C/C(Cl)=C/CCl", "activity change": "-1.04%"}
{"molecule": "CC(C)CC(O)Cc1ccccc1", "note": "(stereo not given)", "activity change": "1.86%"}
{"molecule": "O=C(O)/C=C(\\CC(=O)O)C(=O)O", "activity change": "1.5% [at 35.3 µM, active compounds read high]"}
{"molecule": "Nc1cc(S(=O)(=O)O)ccc1O", "activity change": "20.7%"}
{"molecule": "CC(C)(C)c1ccc(C(=O)CCCCl)cc1", "activity change": "13.6% [at 35.3 µM, active compounds read high]"}
{"molecule": "Cc1cc2c(cc1CC(=O)c1sccc1S(=O)(=O)Nc1onc(C)c1Cl)OCO2", "activity change": "-5.9% [at 35.3 µM, active compounds read high]"}
{"molecule": "NC(=O)CC[C@@H](N)C(=O)O", "activity change": "-0.97% [at 35.3 µM, active compounds read high]"}
{"molecule": "N=C(N)N", "activity change": "20.7% [at 35.3 µM, active compounds read high]"}
{"molecule": "CCO/C=C1\\N=C(c2ccccc2)OC1=O", "activity change": "-5.03%"}
{"molecule": "CC(C)OCCO", "activity change": "-11.9%"}
{"molecule": "COCCCOc1cc(C[C@@H](C[C@H](N)[C@@H](O)C[C@H](C(=O)NCC(C)(C)C(N)=O)C(C)C)C(C)C)ccc1OC", "activity change": "-13.2% [at 35.3 µM, active compounds read high]"}
{"molecule": "Cc1cc(N)no1", "activity change": "-1.94%"}
{"molecule": "COCc1nnc(-c2ccc[n+]([O-])c2)n1-c1c(Cl)c(Cl)cc2[nH]c(=O)c(=O)[nH]c12", "activity change": "-9.62%"}
{"molecule": "CCN(CC)CC", "activity change": "-9.69%"}
{"molecule": "CCCCCCC(O)CO", "note": "(stereo not given)", "activity change": "-16.3%"}
